Measured values: ChEMBL document CHEMBL3433997, “St. Jude Leishmania screening dataset” (2016)

Columns and labels:
Assay type in all cases: functional
[1] = target: Solute carrier family 2, facilitated glucose transporter member 1 (Homo sapiens) (UniProt P11166); experiment: ST_JUDE_LEISH: Cytotoxicity at 2uM final concentration against transgenic Leishmania Mexicana promastigotes LmGLUT1 that are glucose transport deficient and complemented with the human glucose transporter GLUT1. Activity is measured by DNA content using SYBR green in vitro
[2] = target: Hexose transporter 1 (Plasmodium falciparum) (UniProt O97467); experiment: ST_JUDE_LEISH: Cytotoxicity at 2uM final concentration against transgenic Leishmania Mexicana promastigotes LmPfHT that are glucose transport deficient and complemented with the Plasmodium falciparum hexose transporter. Activity is measured by DNA content using SYBR green in vitro
[3] = target: Glucose transporter (Leishmania mexicana) (UniProt O61059); experiment: ST_JUDE_LEISH: Cytotoxicity at 2uM final concentration against transgenic Leishmania Mexicana promastigotes LmGT2 that are glucose transport deficient and complemented with the L. Mexicana glucose transporter 2. Activity is measured by DNA content using SYBR green in vitro

Sequence of Solute carrier family 2, facilitated glucose transporter member 1 (Homo sapiens) (P11166 whole entry): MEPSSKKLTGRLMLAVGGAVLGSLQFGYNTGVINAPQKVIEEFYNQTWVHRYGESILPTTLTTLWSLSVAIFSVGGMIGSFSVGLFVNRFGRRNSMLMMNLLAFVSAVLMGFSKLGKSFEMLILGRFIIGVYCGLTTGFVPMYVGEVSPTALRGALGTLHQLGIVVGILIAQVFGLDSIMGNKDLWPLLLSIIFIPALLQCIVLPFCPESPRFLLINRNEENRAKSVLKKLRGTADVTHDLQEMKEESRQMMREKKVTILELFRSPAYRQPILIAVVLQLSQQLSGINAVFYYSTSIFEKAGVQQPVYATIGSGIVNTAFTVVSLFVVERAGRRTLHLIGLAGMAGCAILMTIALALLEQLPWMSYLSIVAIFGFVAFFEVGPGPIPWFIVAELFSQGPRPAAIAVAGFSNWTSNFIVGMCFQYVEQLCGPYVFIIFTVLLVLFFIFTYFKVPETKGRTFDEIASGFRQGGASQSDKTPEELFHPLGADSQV

SMILES | inhibition [1] | inhibition [2] | inhibition [3]
CC(C)CN1CCN(c2nc(C#N)c3c(c2C(=S)NC2CCCCC2)CC(C)(C)OC3)CC1 | 0.49% | -1.31% | -1.75%
CCNc1cc(C(=O)N[C@@H](Cc2ccccc2)[C@H](O)CNCc2cc(OC)cc(OC)c2)cc(N2CCCS2(=O)=O)c1 | 1.6% | 2.17% | -0.47%
Cc1ccc2[nH]c(-c3ccccc3N)cc2c1 | 3.92% | 4.5% | 4.49%
COC(=O)Cn1c(C2CCN(CC3CCC(NC(=O)/C=C/c4ccc(Cl)c(Cl)c4)CC3)CC2)nc2ccccc21 (configuration not stated) | 1.86% | 0.18% | 2.43%
Cc1cccc2nc(-c3cccc(-c4ccc(NC(=O)CN5CCN(C)CC5)cc4)c3)[nH]c12 | 2.17% | 3.31% | 0.62%
CN(CCCCCNC(=O)/C=C/c1ccc(Cl)c(Cl)c1)CCCCc1c[nH]c2ccccc12 | 0.57% | 0.62% | 1.11%
CCCCCCNC(=N)c1ccc(OCCCCCOc2ccc(C(=N)NCCCCCC)cc2)cc1 | 58.5% | 59.4% | 37.2%
COc1c(C2CCN(CCN3CCC(NC(=O)c4ccc(-c5ccc(C(F)(F)F)cc5)cc4)CC3)CC2)ccc2c1CCCC2 | 0.78% | 1.26% | 0.67%
Cc1noc(C)c1-c1cccc(CNCc2ccc(-c3ccc(-c4nc5ccccc5[nH]4)s3)cc2)c1 | 1.82% | 1.38% | -0.04%
O=[N+]([O-])c1cccc(CNC2CCN(Cc3ccc(-c4ccccc4)cc3)CC2)c1 | 1.94% | 8.06% | 2.9%
CCCc1ccc(Nc2nc(C)cc(N(CC)CCCN3CCCCC3)n2)cc1 | -3.11% | -2.14% | 0.52%
COc1c(C2CCN(CCCCNC(=O)c3cc(-c4ccc(C#N)cc4)n[nH]3)CC2)ccc2c1CCCC2 | -0.72% | 0.62% | 1.75%
Cc1ccc2[nH]ncc2c1N(CC1CCCCC1)c1ccnc(Nc2ccc(OCC(O)CN3CC=CCC3)cc2)n1 (configuration not stated) | 2.37% | 3.33% | -0.59%
N=C(N)Nc1nc(-c2ccc(NC(=N)N3CCC[C@H]3CN3CCCC3)cc2)cs1 | -0.01% | -0.2% | -0.7%
O=C(Nc1cccc(-c2ccc(-c3nc4cc(C(F)(F)F)ccc4[nH]3)cc2)c1)Nc1ccc(Cl)c(Cl)c1 | 3.88% | 2.8% | 1.65%
CN(C1CCC(NC(=O)/C=C/c2ccccc2)CC1)C1CC2(CCN(C(=O)OC(C)(C)C)CC2)c2ccccc21 (configuration not stated) | 9.97% | 5.58% | 6.01%
Nc1ccc2c(N)c3ccccc3nc2c1 | 0.33% | 0.2% | -1.77%
CNC(=O)c1cncc(/C=C/c2ccccc2S(N)(=O)=O)c1 | -0.22% | 4.59% | -0.59%
CC(=O)Nc1ccc(OCCCCN(Cc2ccccc2OC(F)(F)F)c2ccc(C(F)(F)F)c(C#N)c2)c(Cl)c1 | 1.46% | 4.12% | 7.95%
c1ccc(COc2ccc(Nc3ncnc4cnc(-c5ccc(CNc6cccnc6)o5)cc34)cc2)cc1 | 3.94% | 3.46% | 0.83%
Nc1c2c(nc3ccc(C(=O)Nc4cc(I)c(O)c(I)c4)cc13)CCCC2 | 1.22% | 1.9% | 1.74%
Cc1cc(N[C@@H](Cc2ccccc2)C(=O)NC2CCCC2)nc(NCCc2ccc(F)cc2)n1 | 5.06% | 5.18% | -0.53%
O=C(Nc1ccc(N2CCN(C(=O)/C=C/c3ccccc3)CC2)c(Cl)c1)c1ccc([N+](=O)[O-])o1 | 58.5% | 68% | 13.7%
CN(C)C(=O)CC(=O)NCc1cccc(Cl)c1 | 6.99% | 6.27% | 7.23%
